# PubChem BioAssay (EPA / NIEHS)
# Activity calls are given as the source filed them. How the source made its calls: active means hit-call score of the fitted dose curve at least 0.9, where 1 is the maximum; inactive means score below 0.9.
# How the values were obtained:
# [1] = read-out: Monokine induced gamma interferon (MIG), CXCL9 (gene 4283); experiment: BSK_BE3C_MIG: BioMAP Diversity Plus: BE3C Assay for Monokine induced gamma interferon (MIG) Biomarker Activity (AID 2283035); settings: primary human bronchial epithelial cells; actives raise or lower the signal;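 on outcome: MIG protein measured by ELISA in BE3C cultures after 24 h of dosing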
# In short: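 MIG level was determined by ELISA after 24 h chemical treatment of primary human bronchial epithelial cells. Values were fitted bidirectionally with DMSO as the negative control and activity baseline.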
# [2] = read-out: Transforming growth factor beta 1 (TGFb1), TGFB1 (gene 7040); experiment: BSK_BE3C_TGFb1: BioMAP Diversity Plus: BE3C Assay for Transforming growth factor beta 1 (TGFb1) Biomarker Activity (AID 2283036;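 on outcome: TGF-b1 protein level measured by ELISA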); settings: primary human bronchial epithelial cells; actives raise or lower the signal
# In short: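 In this human primary bronchial epithelial system, an ELISA quantified TGF-b1 one day after dosing. Endpoint changes in either direction were fitted relative to DMSO.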
# [3] = read-out: Plasminogen activator inhibitor-1 (PAI1), SERPINE1 (gene 5054); experiment: BSK_BE3C_PAI1: BioMAP Diversity Plus: BE3C Assay for Plasminogen activator inhibitor-1 (PAI1) Biomarker Activity (AID 2283037); settings: primary human bronchial epithelial cells; actives raise or lower the signal
# In short: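 PAI-1 biomarker levels in treated human bronchial epithelial cells are determined by ELISA at 24 h. Both increases and decreases relative to DMSO are fitted.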
# [4] = read-out: Interleukin-6 (IL6), IL6 (gene 3569); experiment: BSK_CASM3C_IL6: BioMAP Diversity Plus: CASM3C Assay for Interleukin-6 (IL6) Biomarker Activity for (AID 2283040); settings: primary human coronary artery smooth muscle cells; actives raise or lower the signal
# [5] = read-out: Tissue plasminogen activator (tPA), PLAT (gene 5327); experiment: BSK_BE3C_tPA: BioMAP Diversity Plus: BE3C Assay for Tissue plasminogen activator (tPA) Biomarker Activity (AID 2283041); settings: primary human bronchial epithelial cells; actives raise or lower the signal;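 on outcome: tPA level quantified by ELISA one day after compound addition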
# In short: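 Bidirectional curve fitting relative to DMSO defined activity, with tPA detected by ELISA in chemically treated human bronchial epithelial primary cells at 24 hours.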
# [6] = read-out: Interleukin-8 (IL8), CXCL8 (gene 3576); experiment: BSK_CASM3C_IL8: BioMAP Diversity Plus: CASM3C Assay for Interleukin-8 (IL8) Biomarker Activity (AID 2283042); settings: primary human coronary artery smooth muscle cells; actives raise or lower the signal;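 further: IL-8 protein level quantified by ELISA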
# [7] = read-out: Human Leukocyte Antigen - DR isotype (HLADR), HLA-DRA (gene 3122); experiment: BSK_CASM3C_HLADR: BioMAP Diversity Plus: CASM3C Assay for Human Leukocyte Antigen - DR isotype (HLADR) Biomarker Activity (AID 2283043); settings: primary human coronary artery smooth muscle cells; actives raise or lower the signal;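 further: cell-surface HLA-DR protein level quantified by ELISA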
# [8] = read-out: Macrophage colony-stimulating factor (MCSF), CSF1 (gene 1435); experiment: BSK_CASM3C_MCSF: BioMAP Diversity Plus: CASM3C Assay for Macrophage colony-stimulating factor (MCSF) Biomarker Activity (AID 2283044); settings: primary human coronary artery smooth muscle cells; actives raise or lower the signal;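 further: M-CSF protein amount quantified by ELISA after 24 h exposure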
# [9] = read-out: Low-density lipoprotein receptor (LDLR), LDLR (gene 3949); experiment: BSK_CASM3C_LDLR: BioMAP Diversity Plus: CASM3C Assay for Low-density lipoprotein receptor (LDLR) Biomarker Activity (AID 2283045); settings: primary human coronary artery smooth muscle cells; actives raise or lower the signal;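 further: LDLR protein level on the cell surface quantified by ELISA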
# [10] = read-out: Monocyte Chemoattractant Protein-1 (MCP1), CCL2 (gene 6347); experiment: BSK_CASM3C_MCP1: BioMAP Diversity Plus: CASM3C Assay for Monocyte Chemoattractant Protein-1 (MCP1) Biomarker Activity (AID 2283046); settings: primary human coronary artery smooth muscle cells; actives raise or lower the signal;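 further: MCP-1 level quantified by ELISA 24 h after dosing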
# [11] = BSK_CASM3C_Proliferation: Cell Proliferation Assessment in the BioMAP Diversity Plus: CASM3C Assay (AID 2283047); settings: primary human coronary artery smooth muscle cells;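 further: sulforhodamine B total protein stain as relative cell number at 560 nm; sub-confluent cells exposed 48 h before staining; fitted both ways against DMSO so gain or loss of cell number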
# [12] = read-out: Monokine induced gamma interferon (MIG), CXCL9 (gene 4283); experiment: BSK_CASM3C_MIG: BioMAP Diversity Plus: CASM3C Assay for Monokine induced gamma interferon (MIG) Biomarker Activity (AID 2283048); settings: primary human coronary artery smooth muscle cells; actives raise or lower the signal;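 further: MIG protein level measured by ELISA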
# [13] = read-out: serum amyloid A (SAA), SAA1 (gene 6288); experiment: BSK_CASM3C_SAA: BioMAP Diversity Plus: CASM3C Assay for serum amyloid A (SAA) Biomarker Activity (AID 2283049); settings: primary human coronary artery smooth muscle cells; actives raise or lower the signal;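 further: SAA protein level quantified by ELISA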
# [14] = BSK_CASM3C_SRB: Viability Assessment in the BioMAP Diversity Plus: CASM3C Assay (AID 2283050); settings: primary human coronary artery smooth muscle cells;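 further: total protein by SRB staining as cytotoxicity measure in parallel cultures; cells exposed to compound for 24 h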
# [15] = read-out: Thrombomodulin, THBD (gene 7056); experiment: BSK_CASM3C_Thrombomodulin: BioMAP Diversity Plus: CASM3C Assay for Thrombomodulin Biomarker Activity (AID 2283051); settings: primary human coronary artery smooth muscle cells; actives raise or lower the signal;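 further: thrombomodulin protein level measured by ELISA 24 h after dosing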
# [16] = read-out: Tissue Factor, F3 (gene 2152); experiment: BSK_CASM3C_TissueFactor: BioMAP Diversity Plus: CASM3C Assay for Tissue Factor Biomarker Activity (AID 2283052); settings: primary human coronary artery smooth muscle cells; actives raise or lower the signal;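 further: cell surface tissue factor protein level read by ELISA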
# [17] = read-out: Interferon-gamma inducible Protein 10 (IP10), CXCL10 (gene 3627); experiment: BSK_hDFCGF_IP10: BioMAP Diversity Plus: hDFCGF Assay for Interferon-gamma inducible Protein 10 (IP10) Biomarker Activity (AID 2283053); settings: primary human foreskin fibroblasts; actives raise or lower the signal
# In short: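 IP-10 levels, quantified by ELISA, are taken from human foreskin fibroblast cultures 24 h after chemical treatment, with DMSO serving as negative control and baseline for bidirectional analysis.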
# [18] = read-out: Urokinase-type plasminogen activator receptor (uPAR), PLAUR (gene 5329); experiment: BSK_CASM3C_uPAR: BioMAP Diversity Plus: CASM3C Assay for Urokinase-type plasminogen activator receptor (uPAR) Biomarker Activity (AID 2283054); settings: primary human coronary artery smooth muscle cells; actives raise or lower the signal;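 further: cell-surface uPAR protein level quantified by ELISA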
# [19] = read-out: Urokinase-type plasminogen activator receptor (uPAR), PLAUR (gene 5329); experiment: BSK_BE3C_uPAR: BioMAP Diversity Plus: BE3C Assay for Urokinase-type plasminogen activator receptor (uPAR) Biomarker Activity (AID 2283039); settings: primary human bronchial epithelial cells; actives raise or lower the signal;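 further: uPAR protein level measured by ELISA on the cells; cells exposed to compound for one day before measurement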
# In short: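 A uPAR ELISA serves as the readout, taken 24 h after treating primary human bronchial epithelial cells. Responses in either direction are fitted against DMSO, which defines baseline activity.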
structure (smiles),measurement,setting,value
Clc1nc(Cl)c(Cl)c(Cl)c1Cl,outcome,[1],inactive
same,outcome,[2],inactive
same,outcome,[3],inactive
same,outcome,[4],inactive
same,outcome,[5],inactive
same,outcome,[6],inactive
same,outcome,[7],inactive
same,outcome,[8],inactive
same,outcome,[9],inactive
same,outcome,[10],inactive
same,outcome,[11],inactive
same,outcome,[12],inactive
same,outcome,[13],inactive
same,outcome,[14],inactive
same,outcome,[15],inactive
same,outcome,[16],inactive
same,outcome,[17],inactive
same,outcome,[18],inactive
CCOCCOCCOCCO,outcome,[1],inactive
same,outcome,[2],inactive
same,outcome,[3],inactive
same,outcome,[4],inactive
same,outcome,[5],inactive
same,outcome,[6],inactive
same,outcome,[7],inactive
same,outcome,[8],inactive
same,outcome,[9],inactive
same,outcome,[10],inactive
same,outcome,[11],inactive
same,outcome,[12],inactive
same,outcome,[13],inactive
same,outcome,[14],inactive
same,outcome,[15],inactive
same,outcome,[16],inactive
same,outcome,[17],inactive
same,outcome,[18],inactive
CC(=O)c1ccc2c(c1)[C@H](NC(=O)c1ccc(F)cc1)[C@@H](O)C(C)(C)O2,outcome,[1],inactive
same,outcome,[2],inactive
same,outcome,[3],inactive
same,outcome,[19],inactive
same,outcome,[4],inactive
same,outcome,[5],inactive
same,outcome,[6],inactive
same,outcome,[7],inactive
same,outcome,[8],inactive
same,outcome,[9],inactive
same,outcome,[10],inactive
same,outcome,[11],inactive
same,outcome,[12],inactive
same,outcome,[13],inactive
same,outcome,[14],inactive
same,outcome,[15],inactive
same,outcome,[16],inactive
same,outcome,[17],inactive
same,outcome,[18],inactive
CC(C)=CCC/C(C)=C\CO,outcome,[1],inactive
same,outcome,[2],inactive
same,outcome,[3],inactive
same,outcome,[4],inactive
same,outcome,[5],inactive
same,outcome,[6],inactive
same,outcome,[7],inactive
same,outcome,[8],inactive
same,outcome,[9],inactive
same,outcome,[10],inactive
same,outcome,[11],inactive
same,outcome,[12],inactive
same,outcome,[13],inactive
same,outcome,[14],inactive
same,outcome,[15],inactive
same,outcome,[16],inactive
same,outcome,[17],inactive
same,outcome,[18],inactive
COCCOCCOCCOC,outcome,[1],inactive
same,outcome,[2],inactive
same,outcome,[3],inactive
same,outcome,[19],inactive
same,outcome,[4],inactive
same,outcome,[5],inactive
same,outcome,[6],inactive
same,outcome,[7],inactive
same,outcome,[8],inactive
same,outcome,[9],inactive
same,outcome,[10],inactive
same,outcome,[11],inactive
same,outcome,[12],inactive
same,outcome,[13],inactive
same,outcome,[14],inactive
same,outcome,[15],inactive
same,outcome,[16],inactive
same,outcome,[17],inactive
same,outcome,[18],inactive
Cc1ccc(S(=O)(=O)O)cc1C,outcome,[1],inactive
same,outcome,[2],inactive
same,outcome,[3],inactive
same,outcome,[4],inactive
same,outcome,[5],inactive
same,outcome,[6],inactive
same,outcome,[7],inactive
same,outcome,[8],inactive
same,outcome,[9],inactive
same,outcome,[10],inactive
same,outcome,[11],inactive
same,outcome,[12],inactive
same,outcome,[13],inactive
same,outcome,[14],inactive
same,outcome,[15],inactive
same,outcome,[16],inactive
same,outcome,[17],inactive
same,outcome,[18],inactive
Cn1c(=O)c2c(ncn2C)n(C)c1=O,outcome,[1],inactive
same,outcome,[2],inactive
same,outcome,[3],inactive
same,outcome,[4],inactive
same,outcome,[5],inactive
same,outcome,[6],inactive
same,outcome,[7],inactive
same,outcome,[8],inactive
same,outcome,[9],inactive
same,outcome,[10],inactive
same,outcome,[11],inactive
same,outcome,[12],inactive
same,outcome,[13],inactive
same,outcome,[14],inactive
same,outcome,[15],inactive
same,outcome,[16],inactive
same,outcome,[17],inactive
same,outcome,[18],inactive
COc1ccc(-n2nc(C(F)F)cc2-c2ccc(S(C)=O)cc2)cc1 (stereo unspecified),outcome,[1],inactive
same,outcome,[2],inactive
same,outcome,[3],inactive
same,outcome,[19],inactive
same,outcome,[4],inactive
same,outcome,[5],inactive
same,outcome,[6],inactive
same,outcome,[7],inactive
same,outcome,[8],inactive
same,outcome,[9],inactive
same,outcome,[10],inactive
same,outcome,[11],inactive
same,outcome,[12],inactive
same,outcome,[13],inactive
same,outcome,[14],inactive
same,outcome,[15],inactive
same,outcome,[16],inactive
same,outcome,[17],inactive
same,outcome,[18],inactive
CC(=O)OCCC(C)C,outcome,[1],inactive
same,outcome,[2],inactive
same,outcome,[3],inactive
same,outcome,[4],inactive
same,outcome,[5],inactive
same,outcome,[6],inactive
same,outcome,[7],inactive
same,outcome,[8],inactive
same,outcome,[9],inactive
same,outcome,[10],inactive
same,outcome,[11],inactive
same,outcome,[12],inactive
same,outcome,[13],inactive
same,outcome,[14],inactive
same,outcome,[15],inactive
same,outcome,[16],inactive
same,outcome,[17],inactive
same,outcome,[18],inactive
CC(=O)OC[C@H]1O[C@@](COC(C)=O)(O[C@H]2O[C@H](COC(C)=O)[C@@H](OC(C)=O)[C@H](OC(C)=O)[C@H]2OC(C)=O)[C@@H](OC(C)=O)[C@@H]1OC(C)=O,outcome,[1],inactive
same,outcome,[2],inactive
same,outcome,[3],inactive
same,outcome,[19],inactive
same,outcome,[4],inactive
same,outcome,[5],inactive
same,outcome,[6],inactive
same,outcome,[7],inactive
same,outcome,[8],inactive
same,outcome,[9],inactive
same,outcome,[10],inactive
same,outcome,[11],inactive
same,outcome,[12],inactive
same,outcome,[13],inactive
same,outcome,[14],inactive
same,outcome,[15],inactive
same,outcome,[16],inactive
same,outcome,[17],inactive
same,outcome,[18],inactive
On1ccccc1=S,AC50,[1],5.25 µM (active)
same,AC50,[2],5.47 µM (active)
same,AC50,[3],3.45 µM (active)
same,AC50,[4],32.2 µM (active)
same,AC50,[5],3.55 µM (active)
same,outcome,[6],inactive
same,AC50,[7],27.7 µM (active)
same,AC50,[8],33.7 µM (active)
same,AC50,[9],11.7 µM (active)
same,AC50,[10],32.1 µM (active)
same,AC50,[11],6.45 µM (active)
same,outcome,[12],inactive
same,outcome,[13],inactive
same,AC50,[14],26.8 µM (active)
same,AC50,[15],0.878 µM (active)
same,outcome,[16],inactive
same,AC50,[17],0.422 µM (active)
same,AC50,[18],25.6 µM (active)
O=C1CCCCCN1,outcome,[1],inactive
same,outcome,[2],inactive
same,outcome,[3],inactive
same,outcome,[19],inactive
same,outcome,[4],inactive
same,outcome,[5],inactive
same,outcome,[6],inactive
same,outcome,[7],inactive
same,outcome,[8],inactive
same,outcome,[9],inactive
same,outcome,[10],inactive
same,outcome,[11],inactive
same,outcome,[12],inactive
same,outcome,[13],inactive
same,outcome,[14],inactive
same,outcome,[15],inactive
same,outcome,[16],inactive
same,outcome,[17],inactive
same,outcome,[18],inactive
